# A selection: hits, their analogues and other compounds. The true share with any hit is near 1.1%.
# HTR5A inv ag = counter-screen for OPRM1-OPRD1 inverse agonists: human HTR5A inverse agonism; P47898; HTR5A cell line, luminescence; inhibition, % at 9.3 µM; actives 0.083% (n = 340,000); AID 504634; in the data active = inhibition mostly above about 23%, no sharp cut-off; inactive = mostly below about 18%;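 note: 0% = cells with DMSO and 100% = no-cell wells with DMSO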
# OPRM1-OPRD1 inv = mu-delta opioid heterodimer inverse agonism; cell-based MOR-DOR heterodimer luminescence; actives 0.21% (n = 340,000); P35372+P41143; inhibition, % at 9.3 µM; in the data active = inhibition above about 22%, passing the limit was not always enough;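 note: 0% = cells with DMSO and 100% = wells without cells with DMSO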
# Target sequence (P35372 whole entry, looked up): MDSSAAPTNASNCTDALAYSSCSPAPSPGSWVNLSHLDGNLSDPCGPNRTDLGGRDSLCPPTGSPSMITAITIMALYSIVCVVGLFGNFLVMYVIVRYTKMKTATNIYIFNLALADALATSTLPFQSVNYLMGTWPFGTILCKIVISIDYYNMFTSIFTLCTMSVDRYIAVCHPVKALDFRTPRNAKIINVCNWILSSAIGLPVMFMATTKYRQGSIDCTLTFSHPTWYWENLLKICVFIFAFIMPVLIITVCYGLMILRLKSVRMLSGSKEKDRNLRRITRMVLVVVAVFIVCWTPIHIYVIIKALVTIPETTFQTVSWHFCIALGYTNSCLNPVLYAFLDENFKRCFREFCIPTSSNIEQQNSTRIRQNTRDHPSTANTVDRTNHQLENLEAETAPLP
# Target sequence (P41143 whole entry, looked up): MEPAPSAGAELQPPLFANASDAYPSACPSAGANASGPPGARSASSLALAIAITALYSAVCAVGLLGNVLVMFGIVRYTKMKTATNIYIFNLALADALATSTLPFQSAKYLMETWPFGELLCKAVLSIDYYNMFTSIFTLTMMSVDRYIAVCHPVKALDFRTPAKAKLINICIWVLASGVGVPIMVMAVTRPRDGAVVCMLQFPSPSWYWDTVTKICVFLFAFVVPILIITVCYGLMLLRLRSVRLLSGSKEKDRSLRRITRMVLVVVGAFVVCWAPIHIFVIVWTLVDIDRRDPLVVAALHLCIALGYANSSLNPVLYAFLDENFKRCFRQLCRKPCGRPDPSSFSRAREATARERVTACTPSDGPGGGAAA
# MOR-DOR ag = agonists of human mu-delta opioid receptor heterodimerization. actives 0.3% (n = 340,000). activation, % at 9.3 µM. P35372+P41143. cells, OPRM1-OPRD1 heterodimerization, luminescence; in the data active = activation above about 18%;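 note: 0% = vehicle-treated cells and 100% = reference agonist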
# HTR5A ag ctr = activates human HTR5A in OPRM1-OPRD1 agonist counter-screen; HTR5A agonist assay, luminescence, cell-based; activation, % at 9.3 µM; actives 0.61% (n = 340,000); AID 504692; in the data active = activation mostly above about 9.5%, no sharp cut-off; inactive = mostly below about 7.6%;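 note: 0% = cells with vehicle only and 100% = reference agonist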
# The depositor's hits bear a star.
SMILES,HTR5A inv ag,OPRM1-OPRD1 inv,MOR-DOR ag,HTR5A ag ctr
COc1ccc(CNC(=O)CCc2nnc3ccc(NCCCN4CCCC4=O)nn23)cc1,1,-4,1,2
CCOc1ccc(NC(=O)c2[nH]c(C)c(C(C)=O)c2C)cc1,3,9,-2,-1
Cc1ccc2c(c1)C(c1ccc(O)cc1)(c1ccc(O)cc1)C(=O)N2C,-28,7,-1,10*
O=Nc1c(O)c2ccccc2c2ccccc12,-10,-99,18,12*
CCN(CC)CCN(Cc1cc2cc3c(cc2[nH]c1=O)OCO3)C(=S)NC,-2,10,-2,1
C=CCN(Cc1ccc(Cl)s1)C(=O)c1ccc(F)c(S(=O)(=O)N2CCOCC2)c1,-10,9,-2,2
Cc1cc(C)c(OCCNCc2ccccc2)c(C)c1,6,-7,2,-2
CC(C)c1cc2c(c(O)c1O)[C@@]13CCCC(C)(C)C1CC2OC3=O (stereo partly specified),-17,-15,3,2
CCOc1ccc2c(c1)C(=O)C(=O)N2CC1COc2ccccc2O1 (stereo unspecified),-25,31,-7,7
Cc1nc2c(c(=O)c3ccccc3n2C)c(=O)n1C1CCCCCC1,0,18,-4,7
CC(C)c1ccc(C2C3=C(COC3=O)Nc3cc4c(cc32)OCO4)cc1 (stereo unspecified),-45,-51,11,17*
Cc1cc(C)c(CN2CCN(C(=O)Cn3cnc(C(=O)Nc4ccc(C)c(C)c4)n3)CC2)c(C)c1,-31,-5,1,8.5*
CCN(c1cccc(C)c1)S(=O)(=O)c1ccc2c(c1)CCCN2C(C)=O,-18,5,-1,1
CC(C)CN1CCN(Cc2nc(C(C)C)cs2)CC1CCO (stereo unspecified),-30,1,0,11*
COc1cc(C(=O)NC(=S)Nc2cccc3nc(C)ccc23)cc(OC)c1OC,-59,-135,27*,30*
Cc1cnc(C(=O)OCC(=O)N2c3ccccc3CC2C)cn1 (stereo unspecified),2,7,-1,-1
Cc1ccc(NC(=O)c2ccc3ccccc3n2)nc1,-51,5,-1,14*
O=C(Nc1cccc(C(F)(F)F)c1)c1cc(-c2ccco2)on1,3,-25,4,4
COc1cccc(NC(=S)NC(=O)c2cccnc2)c1,-7,27,-5,-10
Fc1ccc(Br)cc1C1C=C(c2ccc(Br)s2)Nc2ncnn21 (stereo unspecified),1,1,0,17*
CC(C)c1ccc(S(=O)(=O)/N=C2\C=C(NS(=O)(=O)c3ccccc3)C(=O)c3ccccc32)cc1,15,30*,-5,-6
COc1cc(-c2c(C#N)c(N)nc3[nH]c(=S)[nH]c(=O)c23)ccc1O,-1,9,-2,0
COc1cc(/C=N/NC(=O)c2cc3c(ccc4ccccc43)o2)cc(OC)c1O,-43,-48,9,11*
CC(C)N(C(=O)CSc1ccc(S(=O)(=O)N2CCCCC2)cn1)c1ccccc1,0,-8,2,-3
COc1ccccc1N1CCN(C(=O)c2cc3c(s2)CCCCC3)CC1,-19,-8,2,10*
SMILES,HTR5A inv ag,OPRM1-OPRD1 inv,MOR-DOR ag,HTR5A ag ctr
Cn1c(/C=C/c2ccccc2)nc2ccccc2c1=O,-14,9,-2,4
COc1ccc(N(C(=O)CCl)C(C(=O)NCCc2ccccc2)c2cccs2)cc1 (stereo unspecified),-66,-360,68*,55*
CC1CC(C)CN(c2ncc3c(n2)CC(c2ccccc2Cl)CC3=O)C1 (stereo unspecified),-33,13,-2,2
Cc1cccc(OCCCC(=O)Nc2nc3ccccc3[nH]2)c1,-29,0,0,10*
O=c1n(-c2ccccc2)c(=O)n2n1CCC2,10,13,-2,10*
O=C(c1ccc(Cl)c(S(=O)(=O)N2CCCC2)c1)N1CCN(c2ccccn2)CC1,-66,-14,3,12*
Nc1nc(SCc2ccccc2Cl)c2ncn(C3OC(CO)C(O)C3O)c2n1 (stereo unspecified),9,18,-4,-2
COc1ccc2nc(C)cc(N/N=C/c3ccc(F)cc3)c2c1,-29,-153,31*,8
COC(=O)c1cc2c(s1)CS(=O)C2 (stereo unspecified),7,5,-1,12*
Cn1nnc(NC(=S)NC(=O)c2cccs2)n1,21,31,-6,-9
CN(CC(=O)NCc1ccco1)CC(=O)Nc1ccc(F)c(F)c1F,-43,13,-2,11*
CCCCn1c(=N)n(CC(O)COc2ccc(C)cc2)c2ccccc21 (stereo unspecified),-2,-25,5,1
CCOc1ccccc1N1CCN(C(=O)NC2CCCCC2)CC1,-14,19,-3,0
Cc1occc1-c1nnc(SCC(=O)Nc2ccccc2N2CCCCC2)n1C,-16,-12,2,9.8*
N/C(=N\OC(=O)c1cccs1)c1cccnc1,-19,-20,2,-2
COc1cc(/C=C/C(=O)OCC(=O)Nc2cc(C)c(C)cc2[N+](=O)[O-])ccc1O,-36,12,-2,11*
COc1ccc(CN(C)C(=O)c2cccc(NC(=O)CC3SC(N4CCCCC4)=NC3=O)c2)c(OC)c1 (stereo unspecified),-29,-25,5,11*
Cc1ccc(NC(=O)COc2cccc(C)c2C)cc1S(=O)(=O)N1CCCCCC1,-30,-8,2,11*
CCOC(=O)C1CCCN(CCC(=O)Nc2cc(C)cc(C)c2)C1 (stereo unspecified),-25,13,-3,10*
CC(C)c1cc(C(=O)NNC(=S)NCc2ccco2)c(O)c(C(C)C)c1,-26,-74,15,10*
CC1=CC2C(C(O)CC3(C)C2CC(C)C32OCOC23COCO3)C2(C)C/C(=C\O)C(=O)C=C12 (stereo unspecified),-120,-112,26*,31*
Nc1nc(CCl)nc(Nc2ccccc2)n1,0,12,-3,0
N#Cc1c(C(F)(F)F)cc(-c2ccccc2Cl)[nH]c1=O,-20,-5,1,12*
CC(C)CNC(=O)c1ccc(NC(=O)c2cccs2)cc1,4,0,0,-1
CC(=O)N(Cc1cc2ccccc2[nH]c1=O)c1ccc(C)cc1,-36,6,-1,9.7*
CS(=O)(=O)c1sc(C#N)c2c1C(=O)CC(c1ccccc1)C2 (stereo unspecified),14,35*,-7,-7
CCN(CC)C(=O)CSc1ncnc2sc(-c3ccccc3)cc12,-8,-11,2,9.3*
CCOC(=O)c1ccc(NC(=O)CSc2nc(N3CCOCC3)nc(N3CCOCC3)n2)cc1,0,12,-2,1
O=S(=O)(Nc1ccc(-c2ccc3nncn3n2)cc1)c1ccccc1Cl,-6,2,0,2

# Screening results deposited in PubChem BioAssay by The Scripps Research Institute Molecular Screening Center.
